Experimental data as given in the supplement of paper PMC4206461.
Values without a mark were called inactive.

test system: Pseudomonas aeruginosa PA14 dppBCDF deletion mutant; experiment: respiration area under curve with compound as sole nitrogen source, 24 h (OmniLog AUC (arbitrary units)); higher = more respiration / better utilisation as nitrogen source; extreme values may be limits of the assay
Method: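 Biolog Phenotype MicroArray plates PM6-PM8: each di/tripeptide is the sole nitrogen source. Tetrazolium reduction was read in the OmniLog every 15 min for 24 h at 37°C and summarised as area under the respiration curve (arbitrary units). Values below 2000 count as no respiration. Strain is the dipeptide ABC transporter deletion mutant.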

SMILES	respiration area under curve
CC(C)C[C@H](NC(=O)CNC(=O)CN)C(=O)O (plate: PM8)	0
CC(C)C[C@@H](NC(=O)CNC(=O)CN)C(=O)O (plate: PM8)	4.75
